# Hits are enriched below; roughly 4.8% of the tested compounds scored in any of these assays.
# DAX1 inh-1: DAX1 (NR0B1) inhibitors, primary screen, cell-based, HEK293, Gal4-DAX1, luciferase luminescence. Nuclear receptor subfamily 0 group B member 1 (Homo sapiens), P51843. HEK293 Gal4-DAX1 luciferase reporter. inhibition, % at 6.75 µM. 340,000 tested, 0.99% active;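 active means inhibition above the mean over all tested compounds plus 3 SD, cut at about 4.2% in these data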;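 further: inhibition shows as a rise in luminescence from relieved DAX1 repression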
# hcDAF-12 act: H. contortus DAF-12 nuclear receptor activators, primary screen, cell-based, luminescence, HEK293, lit1-tk-luc reporter | HEK293 hcDAF-12 lit1-tk-luc reporter; 0% DMSO, 100% Δ7-dafachronic acid | 370,000 tested, 1.4% active | AID 652067, 2013 | activation, % at 6.8 µM;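 active means activation above the mean of all tested compounds plus 3 SD, cut at about 5.5% in these data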
# DAX1 inh-2: DAX1 (NR0B1) inhibitors on StAR promoter, primary screen, cell-based, luminescence, SF-1 (NR5A1), full-length DAX-1; HEK293T StAR-luciferase reporter, SF-1/DAX-1 repression relief; AID 652010, 2013; inhibition, % at 6.8 µM; 370,000 tested, 1.1% active;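 active means inhibition above the mean over all tested compounds plus 3 SD, cut at about 3.6% in these data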;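 further: higher inhibition means more luminescence from relief of DAX-1 repression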
# hgDAF-12 ag: H. glycines DAF-12 receptor agonists, primary screen, cell-based, luminescence, HEK293, GAL4 fusion, UAS-luciferase. 370,000 tested, 1.8% active. AID 687014, 2013. activation, % at 6.8 µM. Nuclear hormone receptor DAF-12 (Heterodera glycines), GAL4 fusion. HEK293 GAL4-hgDAF12 UAS-luciferase reporter, agonist luminescence; normalized to butyrate control;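 active means activation above a cutoff set at the mean of all screened compounds plus 3 SD, cut at about 10% in these data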
# SMARCA2 activ: SMARCA2 (BRM) function activators, primary screen, cell-based, luminescence, high throughput; AID 652017, 2013; 370,000 tested, 1% active; MG213 cells, MMTV-luciferase reporter, dexamethasone, overnight; activation, % at 9.1 µM; in the data active means activation above about 7.8%
# ssDAF12 agonist: S. stercoralis DAF-12 nuclear receptor activators, primary screen, cell-based, luminescence, HEK293, GRIP1 co-expression, lit1-tk-luc | HEK293 ssDAF-12/GRIP1 lit1-tk-luc reporter; % of 3 µM dafachronic acid response | AID 652126, 2013 | 370,000 tested, 1% active | activation, % at 6.8 µM;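 active means activation above the mean over all tested compounds plus 3 SD, cut at about 0.9% in these data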
# DAX1 conf: DAX1 (NR0B1) inhibitors relieving SF-1 repression, confirmation, cell-based, luminescence, HEK293T, full-length DAX-1, SF-1 activated StAR promoter | shares compounds with DAX1 inh-2 | HEK293T StAR-promoter luciferase reporter, SF-1/DAX-1 repression | inhibition, % at 6.8 µM | 2,400 tested, 87% active;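 active means inhibition above the average of every tested compound plus 3 SD, cut at about 3.8% in these data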
# Target sequence (P51843 whole entry, looked up): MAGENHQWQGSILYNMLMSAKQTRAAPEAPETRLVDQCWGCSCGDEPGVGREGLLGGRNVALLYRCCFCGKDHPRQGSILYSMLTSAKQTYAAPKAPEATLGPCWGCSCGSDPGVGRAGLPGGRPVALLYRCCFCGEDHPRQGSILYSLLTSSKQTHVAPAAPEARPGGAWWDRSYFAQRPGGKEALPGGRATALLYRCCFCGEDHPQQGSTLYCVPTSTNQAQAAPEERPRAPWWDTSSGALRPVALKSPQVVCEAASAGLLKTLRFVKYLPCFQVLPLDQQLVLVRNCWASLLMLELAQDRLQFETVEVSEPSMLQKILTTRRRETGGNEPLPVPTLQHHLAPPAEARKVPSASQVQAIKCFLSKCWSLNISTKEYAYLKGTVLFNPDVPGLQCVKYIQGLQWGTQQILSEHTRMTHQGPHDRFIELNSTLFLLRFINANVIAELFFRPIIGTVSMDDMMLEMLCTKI
# SF1 mutant ctr: StAR reporter signal changes without DAX1, counter-screen for DAX1 inhibitor project, cell-based, luminescence, AF-2 mutant SF-1, transactivation | 2,400 tested, 78% active | shares compounds with DAX1 inh-2 | HEK293 StAR-luciferase, SF-1 AF2 mutant | inhibition, % at 6.8 µM;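 active means inhibition above the mean of all tested compounds plus 3 SD, cut at about 3% in these data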
# Numbers stand for hits; 0 = inactive; - = no result given.
SMILES,DAX1 inh-1,hcDAF-12 act,DAX1 inh-2,hgDAF-12 ag,SMARCA2 activ,ssDAF12 agonist,DAX1 conf,SF1 mutant ctr
COC(=O)[C@]12C[C@H](CC(=O)NCc3cccc(C(F)(F)F)c3)C(=O)N(CCC3=CCCCC3)C1=C[C@H](C1CCCC1)O[C@@H]2C,-,0,0,0,0,0,-,-
CC(=O)Nc1cccc(-c2csc(Nc3ccccn3)n2)c1,0,0,4.5,0,0,0,12.3,6.0
COc1ccc(Cc2c(-c3ccc(C)cc3)nc3ccc(Cl)cn23)c(C)c1,-,0,5.7,13.0,0,0,6.5,4.9
COc1ccc(C2c3ccc4ccccc4c3Oc3ncn(CCO)c(=N)c32)cc1OC (stereo not drawn),0,-,-,-,-,-,-,-
Cc1ccc(-c2csc(/C(C#N)=C(\O)CCl)n2)cc1,0,0,5.1,12,0,0,0,0
CN1C(=O)C2(N=c3ccccc3=N2)c2ccccc21,0,-,-,-,-,-,-,-
Cc1ccc(NC(=O)N2CCCCCC2)cc1C,0,0,5.9,0,0,0,8.1,5.4
CCOC(=O)c1sc(NC(=O)CSc2ncccn2)nc1C,0,0,0,0,0,0,-,-
CCCCCCN1C[C@@H](O)[C@H](n2cc(COC(=O)c3ccccc3)nn2)C[C@@H]1c1ccccc1,0,0,4.6,0,0,0,0,0
CC1CCC(NC(=O)c2cc3ccccc3cc2O)CC1 (stereo not drawn),0,0,8.0,0,0,0,10,6.7
COc1ccc(-c2cc3ccc(OCC(N)=O)cc3oc2=O)cc1OC,0,0,0,0,0,0,-,-
O=C(Nc1ccc2c(c1)OCCO2)c1cc2sccc2n1Cc1ccccc1,0,0,0,0,0,0,-,-
CCCC[C@@H]1C(=O)N2N=Cc3cscc3[C@H]2N2N=Cc3cscc3[C@@H]12,-,0,0,0,0,0,-,-
CC(C)(C)NC(=O)C(c1cccnc1)N(C(=O)c1ccc(Cl)nc1)C1CCCC1 (stereo not drawn),0,0,0,0,0,0,-,-
COC(=O)c1ccc2nc(-c3cccc(Br)c3)c(Cc3cccc(F)c3)n2c1,-,0,0,0,0,0,-,-
c1ccc(-c2c[nH]c3ccc(OCCN4CCOCC4)c(-c4ccccc4)c23)cc1,-,0,0,0,0,0,-,-
O=C(CSc1nc2ccccc2n1Cc1ccccc1)NN=Cc1c[nH]c2ccccc12,-,0,0,0,0,0,-,-
CCc1ccc(NC(=S)N2CCCC2)cc1,0,6.0,5.3,12.1,0,0,8.6,3.9
Cc1nnc(CN(C)C(=O)c2cc(COc3ccc(F)cc3Cl)on2)o1,0,0,5.2,0,0,0,8.1,4.2
CCc1ccc2nc(N(CCN(C)C)C(=O)c3ccc4ncsc4c3)sc2c1,0,0,7.6,0,0,0,8.0,5.4
O=C(CSc1nc2ccccc2s1)NC(=O)NCc1ccco1,0,0,0,0,0,1.4,-,-
CCc1ccc(NC(=S)N2CCN(C)CC2)cc1,0,0,0,0,0,0,-,-
COc1ccc(CC(=O)Nc2sc3c(c2C(N)=O)CCCC3)cc1,0,0,0,0,0,0,-,-
CCOC(=O)[C@]12CCCC=C1N(CCCOC)C(=O)[C@@H]2CC(=O)NCC1CCCCC1,-,0,0,0,0,0,-,-
COc1ccc(-c2ncn(CCc3ccccc3OC)c2CC(C)C)cc1,-,0,0,0,0,0,-,-
SMILES,DAX1 inh-1,hcDAF-12 act,DAX1 inh-2,hgDAF-12 ag,SMARCA2 activ,ssDAF12 agonist,DAX1 conf,SF1 mutant ctr
Cc1ccccc1C(=O)Nc1nnc(SCC(=O)NC2CC2)s1,0,0,7.4,0,0,0,6.1,3.6
O=C(CSc1nnc(Cc2cccs2)n1-c1ccccc1)Nc1ccccc1-c1ccccc1,-,0,0,0,0,0,-,-
COC(=O)C1CN(Cc2ccc(C)cc2)CCS(=O)(=O)N1Cc1cn(Cc2ccccc2)nn1 (stereo not drawn),-,0,0,0,0,0,-,-
CCc1ccc(NC(=O)C(=O)c2ccccc2NC(C)=O)cc1,0,0,9.1,0,0,0,12,7.0
CCOc1ncccc1C(=O)Nc1nnc(C)s1,0,0,0,0,0,0,-,-
CC(C)CC1O[C@@H](C)[C@@H]2CN3CCc4c([nH]c5ccccc45)[C@@H]3C[C@@H]2N1C (stereo partly drawn),-,0,0,0,0,0,-,-
COc1ccc([C@H]2OC(=O)C[C@@H]2C(=O)N2CCCCC2)cc1OC,-,0,0,0,0,0,-,-
O=C1c2ccccc2C(=O)N1CCCc1c[nH]c2ccccc12,0,0,0,0,0,0,-,-
Cc1cc(C)nc(SCc2csc(-c3ccccc3)n2)n1,0,0,5.2,11.4,0,0,12.5,6.3
CC(NC(=O)c1c(N)[nH]c(C(=O)c2ccc(Cl)cc2)c1-c1ccc(Br)cc1)c1cccc2ccccc12 (stereo not drawn),-,0,0,0,0,0,-,-
N#Cc1ccccc1OCC(=O)Nc1cc(S(=O)(=O)N2CCCCC2)ccc1N1CCOCC1,0,0,6.0,0,0,0,0,0
CCc1cccc2c(C(=O)CN3C(=O)N(C)C4(CCCCC4)C3=O)c[nH]c12,0,0,7.9,0,0,0,10.5,0
COc1ccccc1NC(=O)Nc1ccc2c(c1)nc(C)n2C,0,0,6.0,13,0,0,17,9.7
Cc1ccc(C)c(OCc2cc(C(=O)N3CCN(c4ccccc4)CC3)no2)c1,0,0,6.3,0,0,0,5.3,4.8
CC1CCN(C(=O)CNC(=O)c2ccc(Br)o2)CC1,0,0,4.9,0,0,0,0,0
CCN1CCN(C(=O)CCc2nnc(CCc3c[nH]c4ccccc34)o2)[C@@H](C)C1=O,0,0,0,0,0,0,-,-
Clc1ccc2nc(CSc3nnc4ccccn34)cn2c1,0,5.6,5.1,0,0,0,14,8.8
Cc1ccc(NC(=S)NC(=O)C2CCCC2)cc1C,0,0,4.6,11,0,0,5.3,4.8
COc1ccccc1-c1nnc2n1N=C(c1ccc3c(c1)OCO3)CS2,-,0,4.7,0,0,0,10.9,0
